Source: PubChem BioAssay (National Center for Advancing Translational Sciences (NCATS))
This is a sample that favours compounds with a hit; in the whole collection about 21% have one here.
DT40 TDP1 no CPT = qHTS for Inhibitors of human tyrosyl-DNA phosphodiesterase 1 (TDP1): qHTS in cells in absence of CPT; DT40 Tdp1-/- hTDP1 cells, no CPT, ATP luminescence, 48 h; Potency, µM (titrated, usually from 46.2 µM), without a hit: top-dose activity change, negative = growth inhibition, hits mostly inhibitors; 420,000 tested, 15% active; AID 686978, 2013; also: potency is read from the fitted curve at half-maximal effect; % is scaled to controls: 0 for no effect and ±100 for the full control effect; nearly all actives have a fitted effect of over 55% in size
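Chicken DT40 Tdp1-/- cells stably complemented with human TDP1 were seeded at 400 cells/well with DMSO in place of 20 nM camptothecin. After compound pinning, cells grew at least 48 hr at 37 °C; viability read by CellTiter-Glo luminescence.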
ClpP mod = qHTS Assay for Activators of ClpP; purified B. subtilis ClpP, FRET peptide cleavage, 20 min; Potency, µM (titrated, usually from 57.5 µM), inactives show at the top dose activity change, negative = active; 340,000 tested, 1.9% active; active = well fitted falling curve with a large enough effect; inconclusive = small, poorly fitted or top-dose-only effect; inactive = no such curve, though single readings can be large or run the other way; also: potency is read from the fitted curve at half-maximal effect; the source files actives as falling curves though it sought activators and does not explain the sign; nearly all actives have a fitted effect of over 65% in size
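Purified B. subtilis ClpP, 10 microg/mL final in Tris/HCl pH8 with KCl, BSA, glycerol and Tween-20, cleaved an Abz/nitrotyrosine-quenched decapeptide. Fluorescence (ex 320, em 430) was read at 0 and 20 min at room temperature. Delta was normalized to 5.8 microM ADEP and DMSO/no-enzyme controls.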
D3 antag = qHTS of D3 Dopamine Receptor Antagonist: qHTS. D(3) dopamine receptor (Homo sapiens), P35462. D3R cells, DiscoveRx beta-arrestin luminescence, antagonist mode; hits give low values. max response, negative = inhibition, %. 360,000 tested, 2.5% active. AID 652054, 2013; in the data active = max response below about -50%; inconclusive = no clear call, values can overlap the other calls; also: % is scaled to controls: 0 for no effect and ±100 for the full control effect
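Cells expressing the human receptor were seeded at 1500 cells/well, incubated overnight at 37 degrees C in 5% CO2, then exposed to library compounds with dopamine controls for 90 minutes at 37 degrees C before luminescent detection.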
DT40 TDP1 CPT = qHTS for Inhibitors of human tyrosyl-DNA phosphodiesterase 1 (TDP1): qHTS in cells in presence of CPT | chicken DT40 Tdp1-/-;hTDP1 cells + 20 nM CPT, ATP luminescence, 48 h | 420,000 tested, 12% active | Potency, µM (titrated, usually from 46.2 µM), for the others: top-dose activity change, negative = growth inhibition, most hits filed as inhibitors; also: potency is read from the fitted curve at half-maximal effect; % is scaled to controls: 0 for no effect and ±100 for the full control effect; nearly all actives have a fitted effect of over 55% in size
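Cell growth measured by CellTiter-Glo luminescence after a minimum 48 h, 37 C compound exposure with 20 nM CPT in Tdp1-knockout DT40 cells stably expressing hTDP1, seeded 400/well; qHTS titration format.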
IL1B secr inh = qHTS for Inhibitors of Inflammasome Signaling: IL-1-beta AlphaLISA Primary Screen; THP-1 LPS/ATP IL-1B secretion, AlphaLISA, 16 h; hits give low values; activity change, % at 57.5 µM; 360,000 tested, 4.7% active; AID 743279, 2014; in the data active = activity change below about -50%; inconclusive = mostly about -30% to -49%; also: % is scaled to controls: 0 for no effect and ±100 for the full control effect
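THP-1 cells pretreated 1 hr with compounds (up to 57.5 uM final), then stimulated with LPS (250 ng/mL final) plus ATP (1.25 mM final); secreted IL-1B measured by AlphaLISA after 16 hr, decreased signal indicating inhibition.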
DRD3 agonist = qHTS of D3 Dopamine Receptor Agonist: qHTS; D3R DiscoveRx beta-arrestin cells, luminescence, 90 min; max activation, %; 410,000 tested, 0.58% active; D(3) dopamine receptor (Homo sapiens), P35462; AID 652048, 2013; in the data active = max activation above about 30%; also: 0% is about no effect
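Agonist-mode cell screen: cells plated at 1500/well and incubated overnight at 37 °C, then exposed to library compounds for 90 min at 37 °C. Detection reagent was added for 30–60 min at room temperature, and luminescence was read.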
Starred values were filed as active, the others as inactive; i = inactive; ? = inconclusive; / = not tested or not shown. Unless noted, calls follow the shape of the dose curve; as a rule, active = well fitted inhibition curve with a large enough effect; inconclusive = small, poorly fitted or top-dose-only effect; inactive = flat fitted curve, though single readings scatter.

SMILES	DT40 TDP1 no CPT	ClpP mod	D3 antag	DT40 TDP1 CPT	IL1B secr inh	DRD3 agonist
COc1ccc(S(=O)(=O)NC2CCCC2)cc1C(N)=O	11%	-1%	13	-3%	19	2
O=C(c1ccc(NS(=O)(=O)c2ccccc2)cc1)N1CCCC1	-5%	-2%	21	-19%	-7	-4
CN(C(=O)COC(=O)c1ccc(Cl)nc1)C1CCS(=O)(=O)C1 (stereo not drawn)	-13%	-4%	-12	-4%	-13	-20
COCc1cc(CN(C)C(=O)C2CCC(=O)N(Cc3cccc(OC)c3)C2)[nH]n1 (stereo not drawn)	?	-2%	23	1%	4	-12
CCc1nnc2c3ccccc3nc(N3CCN(c4cc(C)ccc4C)CC3)n12	1.3µM*	1%	/	?	/	5
Cc1[nH]n(C(N)=S)c(=O)c1N=Nc1cccc(Cl)c1	?	0%	?	?	-3	-3
CN(C)c1ccc(/C=N/NC(=O)C(=O)/C=C2\NC3(CCCC3)Cc3ccccc32)cc1	21µM*	-5%	1	26µM*	-14	0
CCCc1cc(N2CCCC2)n2nc(C)c(-c3ccccc3)c2n1	?	32µM*	10	?	15	4
Cc1nc2scc(C)n2c(=O)c1S(=O)(=O)Nc1ccc(N2CCOCC2)cc1	?	0%	-5	-9%	25	11
Cc1ccc(NC(=O)C/C(N)=N/OC(=O)Nc2cccc(Cl)c2)cc1	-1%	0%	-25	-17%	-21	-2
COc1ccccc1OCc1ccc(C(=O)NN)o1	5%	-1%	5	15%	12	-7
CCCn1c(/N=C/c2c[nH]c3ccccc23)nc2ccccc21	-8%	-7%	2	-17%	?	-3
O=C(CN1CCCCCC1)Nc1ccccc1OC(F)F	-2%	/	?	3%	59	-9
CC(C)CNc1ncnc2c1sc1nc(N3CCOCC3)c3c(c12)CC(C)(C)OC3	10µM*	6.3µM*	9	?	-29	5
Cc1cccc(C)c1OCC(=O)OCC(=O)Nc1ccc(Cl)cn1	4%	-1%	-3	7%	7	3
COc1cc(NCC2COc3c(ccc(OC)c3OC)C2=O)c([N+](=O)[O-])cc1OC (stereo not drawn)	18µM*	-1%	0	18µM*	-9	-7
C=CCn1c(SCC(=O)c2ccc(O)c(O)c2)nnc1-c1cccc(C)c1	18µM*	0%	14	16µM*	-17	6
COc1ccccc1NC(=O)c1cccc(N2C(=O)C3C4C=CC(C4)C3C2=O)c1 (stereo not drawn)	2%	0%	-4	-16%	49	7
Cc1ccc(NC(=O)c2noc3c2CC(C(C)(C)C)CC3)cc1 (stereo not drawn)	23µM*	-7%	-13	?	-27	3
COc1ccccc1/C=N/NC(=O)CSc1cc(C)nc2ccccc12	8.2µM*	/	-12	7.3µM*	-66*	13
C[C@@H]1CCCCO[C@H](CN(C)C(=O)NC2CCCCC2)[C@@H](C)CN([C@H](C)CO)C(=O)c2cc(NC(=O)c3ccccc3)ccc2O1	21µM*	1%	-21	?	?	-7
Cc1ccccc1C(=O)Nc1ccc2c(c1)nc(CCNC(=O)c1ccco1)n2C	-8%	-1%	4	-22%	-6	-3
CSCC[C@H](NC(=O)N1CCn2c1nc1ccccc12)C(=O)N1CCCCC1	-2%	-2%	0	-19%	-1	1
Cc1ccc(S(=O)(=O)N2CCC(=O)N(C(COCc3ccc(C(F)(F)F)cc3)Cc3ccccc3)CC2)cc1 (stereo not drawn)	18µM*	-1%	-19	9.2µM*	-17	-6
CCOC(=O)c1sc(-c2ccccc2)cc1NC(=O)Nc1ccccc1	?	?	19	-12%	?	13
SMILES	DT40 TDP1 no CPT	ClpP mod	D3 antag	DT40 TDP1 CPT	IL1B secr inh	DRD3 agonist
CCOc1cccc(-c2nnc3sc(COc4ccccc4)nn23)c1	1%	0%	22	-7%	8	38*
CCc1ccccc1NC(=O)CN(C)C(=O)CSc1nnc(Nc2cccc(C)c2)s1	?	2%	-9	-11%	-6	2
CC(C)(C)OC(=O)N1CCC(c2c(C(=O)NC3CCN(Cc4ccccc4)CC3)cnn2-c2cccc(F)c2)CC1	9.2µM*	1%	/	12µM*	/	-19
CC(C)C1C(=O)Nc2ccc(S(=O)(=O)NCCc3ccc(Cl)cc3)cc21 (stereo not drawn)	23µM*	4%	/	?	/	-8
Cc1ccc(C(C)NC(=O)c2cc3cc(Br)ccc3oc2=N)cc1 (stereo not drawn)	21µM*	?	16	23µM*	i	3
Cc1cc(C)c(S(=O)(=O)N2CCN(C(=O)N(C)C)CC2)c(C)c1	?	/	-10	?	0	24
CN1CCN(c2nnc(-c3cccs3)c3ccccc23)CC1	-12%	0%	-12	9%	-54*	-7
Cc1cccc(C)c1NC(=O)c1nc(SC(C)C)ncc1Cl	?	1%	/	18µM*	/	45*
